Reference: PubChem BioAssay

Assay: small-molecule binders of probe aInhba, primary screen, biochemical, small-molecule microarray, 635/667 nm fluorescence (AID 1148);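 also: score merges 667nm spot fluorescence with signal-to-noise for antibody binding to printed compounds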
Details: higher = more signal
With `CO[C@H]1COC(=O)[C@@H](Cc2ccccc2)NC(=O)[C@@H](C)COC(=O)CCC[C@@H]1C` the composite z-score was -0.285. Molecule `CCOC(=O)[C@H](CC(C)C)NC(=O)CCC1CC(OC(=O)NCCc2ccc(F)cc2)CC2(CCCC(COC(=O)NCCc3ccccc3OC)O2)O1` (some centres not stated) has a composite z-score of -0.0736. For `CCc1cc2c(nc1CC)CCN(CCC(C)=NO[C@H](C)c1cn([C@H](CO)Cc3ccccc3)nn1)C2`, the composite z-score was 0.173. With `CO[C@H]1COC(=O)CC=C[C@@H](C)[C@H](NS(=O)(=O)c2ccc(C)cc2)COC(=O)CCC[C@@H]1C` the composite z-score was -0.239. Work on `C=Cc1ccc([C@H]2N[C@H](C(=O)O)CC[C@@H]2C)cc1` yielded a composite z-score of -0.0714. `CO[C@H]1COC(=O)[C@@H](C)COC(=O)[C@H](COCc2ccccc2)NC(=O)CC=C[C@H]1C` showed a composite z-score of -0.203. `CCOC(=O)[C@H](CC(C)C)NC(=O)CCC1CC(OC(=O)NCc2cccc3ccccc23)CC2(CCCC(COC(=O)NCCC(C)C)O2)O1` (some centres not stated) gave a composite z-score of -0.0736. `CO[C@H]1COC(=O)CC=C[C@@H](C)[C@H](OC)COC(=O)[C@@H]2CCCN2C(=O)CC=C[C@@H]1C` showed a composite z-score of -0.186. Work on `O=C1[C@H]2[C@H]3[C@H](O)[C@H](O)CC(=NOCc4ccccc4)[C@H]3CC[C@H]2C(=O)N1Cc1ccc2c(c1)OCO2` yielded a composite z-score of -0.15. In the case of `Cc1ccc(S(=O)(=O)NC(CCc2ccccc2)CC(=O)C(C)(C)C)cc1` (configuration not stated), the composite z-score is reported as -0.0986. `O=C1C=C[C@@H](O)[C@@H]2[C@@H]3C(=O)N(C[C@@H]4CCCO4)C(=O)[C@@H]3CC[C@@H]12` showed a composite z-score of -0.0424. `CC(C)=CCCC(C)=CCON=C1C[C@@H](O)[C@@H](O)[C@@H]2[C@@H]3C(=O)N(Cc4ccccc4)C(=O)[C@@H]3CC[C@@H]12` showed a composite z-score of -0.157.
